Growth data for seven compounds are collected here from PubChem BioAssay (NCI).

Among the test systems are SK-MEL-2 melanoma; EKVX NSCLC; SN12C renal; UO-31 renal; TK-10 renal; ACHN renal; CAKI-1 renal; A498 renal; CCRF-CEM leukemia; MOLT-4 leukemia; SR leukemia; RPMI-8226 leukemia; OVCAR-8 ovarian; OVCAR-5 ovarian; OVCAR-4 ovarian; SK-OV-3 ovarian; IGROV1 ovarian; OVCAR-3 ovarian; HS 578T breast; NCI/ADR-RES ovarian.
Common to all, as to assay: NCI-60 one-dose screen, 48 h (100 = growth as untreated, 0 = no growth, -100 = all killed)
Holding throughout (details): 10 µM unless noted

The structures appear in SMILES notation. The panel holds about 83,000 compounds, 20% with a hit somewhere; the sample as a whole holds those more often.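 Each cell line was grown in a 96-well plate and treated with one concentration of compound for 48 hours. Values below 10 were considered active.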 A number with no mark means an inactive call. The source made the active and inactive calls.

Turning to `O=C(c1ccc(Cl)cc1)C1[C@H](c2ccccc2Cl)[C@@H](c2ccccc2)NC12C(=O)Nc1ccccc12` (stereo not given in full), the growth was -85.3% (active) with SK-MEL-2 melanoma; 1.03% (active) in the experiment on EKVX NSCLC; -89.1% (active) in the experiment with SN12C renal; 3.34% (active) in the experiment with UO-31 renal; 12.1% with TK-10 renal; 1.1% (active) with ACHN renal. Also, the growth in the experiment on CAKI-1 renal was 3.65% (active); with A498 renal, -29% (active); in the experiment on CCRF-CEM leukemia it was 4.66% (active); with MOLT-4 leukemia, -32.1% (active); with SR leukemia it was -41% (active); in the experiment with RPMI-8226 leukemia, -0.108% (active). Moreover, the growth with OVCAR-8 ovarian is -31% (active); with OVCAR-5 ovarian it was -5.18% (active); in the experiment with OVCAR-4 ovarian, 2.24% (active); in the experiment on SK-OV-3 ovarian it was 23.1%; in the experiment with IGROV1 ovarian, -2.25% (active); in the experiment on OVCAR-3 ovarian, -15.5% (active). The growth was -38.3% (active) in the experiment with HS 578T breast and -62.5% (active) with NCI/ADR-RES ovarian.
Turning to `O=C1c2cccc3c(N4CCN(Cc5ccccc5)CC4)ccc(c23)C(=O)N1c1cccc(-c2nn(-c3ccccc3)cc2-c2nc3ccccc3s2)c1`, the growth in the experiment with SK-MEL-2 melanoma was 111%; in the experiment on EKVX NSCLC, 98.6%; with SN12C renal, 101%; in the experiment on UO-31 renal, 68.8%; in the experiment on TK-10 renal, 120%; in the experiment on ACHN renal, 93.1%. Moreover, the growth with CAKI-1 renal was 86.1%; in the experiment with A498 renal it was 125%; in the experiment on CCRF-CEM leukemia, 105%; with MOLT-4 leukemia it was 113%; in the experiment on SR leukemia, 87.3%; in the experiment with RPMI-8226 leukemia, 103%. In addition, the growth in the experiment on OVCAR-8 ovarian is 115%; in the experiment with OVCAR-5 ovarian, 107%; in the experiment on OVCAR-4 ovarian, 105%; with SK-OV-3 ovarian, 102%; in the experiment on IGROV1 ovarian, 89.5%; with OVCAR-3 ovarian, 102%. The growth with HS 578T breast is 106%; in the experiment with NCI/ADR-RES ovarian, 104%.
Turning to `COc1ccc2nc(NC(=O)c3ccc(N(C)C)cc3)sc2c1`, the growth was 88.8% in the experiment with SK-MEL-2 melanoma; 63.4% in the experiment on EKVX NSCLC; 85.6% with SN12C renal; 46.7% in the experiment on UO-31 renal; 115% in the experiment on TK-10 renal; 77.5% with ACHN renal. The growth is 79.6% with CAKI-1 renal; 95.6% with A498 renal; 47.7% in the experiment on CCRF-CEM leukemia; 43.1% in the experiment with MOLT-4 leukemia; 42.5% in the experiment on SR leukemia; 31.9% with RPMI-8226 leukemia. Further, the growth was 75.7% in the experiment with OVCAR-8 ovarian; 93% in the experiment with OVCAR-5 ovarian; 75% in the experiment on OVCAR-4 ovarian; 111% in the experiment on SK-OV-3 ovarian; 99.5% with IGROV1 ovarian; 94.5% in the experiment with OVCAR-3 ovarian. Further, the results for the growth with HS 578T breast and with NCI/ADR-RES ovarian were 95.9% and 52.9%, respectively.
For the compound `COc1ccc(NC(=O)CSc2nnc(-c3ccc(-c4nc5ccccc5[nH]4)cc3)o2)cc1`, the growth in the experiment with SK-MEL-2 melanoma was 61.8%; with EKVX NSCLC it was 53.2%; with SN12C renal, 31%; in the experiment on UO-31 renal, 97.7%; with TK-10 renal, 96.8%; in the experiment with ACHN renal it was 35.4%. Besides, the growth in the experiment with CAKI-1 renal is 41.5%; with A498 renal, 147%; in the experiment with CCRF-CEM leukemia it was 50.7%; in the experiment on MOLT-4 leukemia, 35.9%; with SR leukemia, 35.3%; in the experiment on RPMI-8226 leukemia, 18.4%. The growth with OVCAR-8 ovarian was -24.6% (active); in the experiment with OVCAR-5 ovarian, 55.4%; in the experiment with OVCAR-4 ovarian, 38.3%; in the experiment on SK-OV-3 ovarian, 98.2%; with IGROV1 ovarian, 35.6%; with OVCAR-3 ovarian, 41.4%. Also, the growth is 45% in the experiment with HS 578T breast and 50.1% with NCI/ADR-RES ovarian.
For `Cn1cc(-c2cc(N)n3nc(-c4c[nH]c5ccc(F)cc45)cc3n2)c2cc(Br)cnc21`, the growth in the experiment on SK-MEL-2 melanoma is 87.3%; in the experiment on EKVX NSCLC it was 65.5%; in the experiment on SN12C renal, 69.3%; with UO-31 renal, 47.3%; in the experiment with TK-10 renal it was 90.9%; in the experiment on ACHN renal, 39.5%. Moreover, the growth in the experiment with CAKI-1 renal is 46%; with A498 renal, 109%; in the experiment on CCRF-CEM leukemia, -42.9% (active); in the experiment on MOLT-4 leukemia it was -10.4% (active); in the experiment on SR leukemia, -23.5% (active); with RPMI-8226 leukemia it was 19.2%. The growth was 42.8% in the experiment with OVCAR-8 ovarian; 74.2% with OVCAR-5 ovarian; 71.6% in the experiment on OVCAR-4 ovarian; 104% in the experiment with SK-OV-3 ovarian; 70.7% in the experiment on IGROV1 ovarian; 109% with OVCAR-3 ovarian. Also, the growth in the experiment with HS 578T breast is 86.4%; in the experiment with NCI/ADR-RES ovarian, 56%.
On to `O=S(=O)(c1nc(-c2ccc(Br)cc2)oc1-c1ccc(Cl)cc1)N1CCCC(O)C1` (stereo not given), for which the growth is 65.2% with SK-MEL-2 melanoma; 50% in the experiment on EKVX NSCLC; -59.5% (active) in the experiment with SN12C renal; 37.4% in the experiment with UO-31 renal; 102% with TK-10 renal; 53.8% in the experiment with ACHN renal. Moreover, the growth with CAKI-1 renal was 71.1%; with A498 renal, 83.3%; in the experiment on CCRF-CEM leukemia, 48.1%; in the experiment with MOLT-4 leukemia it was 6.98% (active); in the experiment with SR leukemia, 37.2%; with RPMI-8226 leukemia it was 29.7%. The growth is 68.4% with OVCAR-8 ovarian; 87.8% with OVCAR-5 ovarian; 43% in the experiment on OVCAR-4 ovarian; 101% in the experiment with SK-OV-3 ovarian; 87.8% with IGROV1 ovarian; 63.1% in the experiment on OVCAR-3 ovarian. In addition, the growth with HS 578T breast was 82.1%; in the experiment with NCI/ADR-RES ovarian it was 31.3%.
Take `COc1c(B(O)O)cc(F)cc1-c1nc2ccc3[nH]ncc3c2c2c1COCC2`: the growth with SK-MEL-2 melanoma was 93.9%; with EKVX NSCLC, 75.3%; in the experiment with SN12C renal it was 50.3%; in the experiment with UO-31 renal, 55%; in the experiment with TK-10 renal, 14.2%; in the experiment on ACHN renal, 36.4%. For the same compound, the growth in the experiment with CAKI-1 renal is -12.1% (active); in the experiment on A498 renal it was 106%; with CCRF-CEM leukemia, 19.1%; in the experiment with MOLT-4 leukemia, 53.1%; in the experiment on SR leukemia it was 43.4%; with RPMI-8226 leukemia, 31.5%. Besides, the growth in the experiment with OVCAR-8 ovarian was 51.5%; in the experiment with OVCAR-5 ovarian, 90.3%; in the experiment on OVCAR-4 ovarian, 102%; with SK-OV-3 ovarian, 82.8%; with IGROV1 ovarian it was 57.8%; in the experiment with OVCAR-3 ovarian, 64.1%. The growth was 9.63% (active) in the experiment with HS 578T breast and 93.9% in the experiment with NCI/ADR-RES ovarian.
